This note sets out measurements from PubChem BioAssay (EPA / NIEHS).

Results filed as inconclusive are left out. The source made the active and inactive calls. The calls were made as follows, unless noted: active = hit-call score of the fitted dose curve at least 0.9, where 1 is the maximum; inconclusive = response in the unintended direction; inactive = score below 0.9.

One may read the AC50 as the midpoint of the concentration-response curve, whichever way the signal moves.

Read-out in assay [1]: xenobiotic metabolism (CYP1A1), CYP1A1 (gene 1543)
Briefly: CLD_CYP1A1_24hr: CellzDirect (CLD) Gene Expression Assay for xenobiotic metabolism (CYP1A1) at 24 hours (AID 2283673).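 Also: CYP1A1 mRNA level by quantitative nuclease protection with chemiluminescence.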 The method in brief:
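Primary human hepatocytes dosed daily with fresh solutions in 0.2% DMSO vehicle. mRNA measured at 24 h by quantitative nuclease protection assay with chemiluminescence; gain-of-signal fit versus DMSO, with morphology-based cytotoxicity flags.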

Read-out in assay [2]: ABC Transporter (ABCB11), ABCB11 (gene 8647)
Briefly: CLD_ABCB11_6hr: CellzDirect (CLD) Gene Expression Assay for ABC Transporter (ABCB11) at 6 hours (AID 2283675).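 Also: hits raise ABCB11 mRNA level so AC50 marks induction.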 The method in brief:
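Human primary hepatocytes (two donor preparations) given fresh chemical daily at multiple concentrations, vehicle 0.2% DMSO. ABCB11 mRNA induction measured 6 h after dosing by qNPA chemiluminescence versus DMSO; cytotoxicity annotated from morphology.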

Assay [3] can be described thus: CLD_ACTIN_6hr: CellzDirect (CLD) Gene Expression Assay for Baseline Control (Actin) at 6 hours (AID 2283676).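 Also: active means increased actin mRNA relative to DMSO vehicle.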 The method in brief:
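Primary human hepatocytes dosed with fresh chemical solutions (vehicle 0.2% DMSO), harvested at 6 h. Actin mRNA quantified by quantitative nuclease protection assay with chemiluminescent read-out, as background control relative to DMSO.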

Read-out in assay [4]: Cytochrome P450 2B6 (Homo sapiens) (UniProt P20813)
Briefly: CLD_CYP2B6_6hr: CellzDirect (CLD) Gene Expression Assay for xenobiotic metabolism (CYP2B6) at 6 hours (AID 2283677).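 Also: actives raise CYP2B6 transcript above DMSO baseline so AC50 marks an inducer.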 The method in brief: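 Primary human hepatocytes dosed with chemicals at multiple concentrations, vehicle 0.2% DMSO; CYP2B6 mRNA induction measured 6 h after dosing by quantitative nuclease protection assay with chemiluminescence, gain of signal fitted relative to DMSO.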

The nature of assay [5]: CCTE_Padilla_ZF_144hpf_TERATOSCORE: (Legacy) CCTE's 144 Hour Post-fertilization zebrafish Assay Teratoscore, Padilla Lab (AID 2283679; active = hit-call score of the fitted dose curve at least 0.9, where 1 is the maximum; inactive = score below 0.9;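 as to AC50: zebrafish embryos with chorions exposed by immersion from 6-8 hpf to 5 dpf with daily renewal; teratogenicity score from eye scoring of death hatching and malformations at 144 hpf; higher score means more developmental defects relative to DMSO baseline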). The method, boiled down:
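Larvae scored by eye at 144 hpf for death, hatching and malformations after a day in clean Hanks'. Before that, daily-renewed exposure at 80 uM (0.4% DMSO, 26C) from roughly 6-8 hpf through 5 dpf, 4 embryos per chemical.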

Read-out in assay [6]: Glyceraldehyde-3-phosphate dehydrogenase (Homo sapiens) (UniProt P04406)
Briefly: CLD_GAPDH_6hr: CellzDirect (CLD) Gene Expression Assay for Baseline Control (Glyceraldehyde 3-phosphate dehydrogenase) at 6 hours (AID 2283681).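 Also: active means increased signal relative to DMSO vehicle.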 The method in brief:
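Primary human hepatocytes from two donor preparations, dosed at multiple concentrations with 0.2% DMSO vehicle; GAPDH mRNA measured 6 h after dosing by chemiluminescent quantitative nuclease protection assay (qNPA) on denatured lysates. Serves as background control; cytotoxicity annotated by morphology.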

Read-out in assay [7]: Broad substrate specificity ATP-binding cassette transporter ABCG2 (Homo sapiens) (UniProt Q9UNQ0)
Description: CLD_ABCG2_24hr: CellzDirect (CLD) Gene Expression Assay for ABC Transporter (ABCG2) at 24 hours (AID 2283685).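 As to AC50: AC50 is for induction meaning signal gain over DMSO vehicle.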 The method, boiled down: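 Primary human hepatocytes were dosed daily with ToxCast chemicals at multiple concentrations (vehicle 0.2% DMSO). ABCG2 mRNA was measured at 24 h by qNPA chemiluminescence; induction was scored as gain of signal versus DMSO.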

Read-out in assay [8]: Cytochrome P450 2B6 (Homo sapiens) (UniProt P20813)
Description: CLD_CYP2B6_24hr: CellzDirect (CLD) Gene Expression Assay for xenobiotic metabolism (CYP2B6) at 24 hours (AID 2283686). The method in brief:
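Primary human hepatocytes dosed daily for two days with fresh solutions, harvested at 24 hours; mRNA induction quantified by qNPA chemiluminescence, gain of signal vs 0.2% DMSO vehicle. Cytotoxicity annotated from phase-contrast morphology.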

Assay [9] in a line: CLD_ACTIN_24hr: CellzDirect (CLD) Gene Expression Assay for Baseline Control (Actin) at 24 hours (AID 2283670). The method in brief: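 Primary human hepatocytes dosed over multiple concentrations with 0.2% DMSO vehicle; actin mRNA measured at 24 h by qNPA chemiluminescence. Background control endpoint, fitted as gain of signal versus DMSO.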
Read-out in assay [10]: Cytochrome P450 2C19 (Homo sapiens) (UniProt P33261)
Description: CLD_CYP2C19_6hr: CellzDirect (CLD) Gene Expression Assay for xenobiotic metabolism (CYP2C19) at 6 hours (AID 2283678). The method in brief:
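Primary human hepatocytes from two donor preparations were dosed daily, with 0.2% DMSO as vehicle, and harvested 6 h after dosing. CYP2C19 mRNA induction was measured by qNPA chemiluminescence and fitted as gain of signal against DMSO.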

Read-out in assay [11]: Cytochrome P450 (CYP24A1_1), CYP24A1 (gene 1591)
Briefly: LTEA_HepaRG_CYP24A1_1: Life Technologies and Expression Analysis (LTEA) Assay for Cytochrome P450 (CYP24A1_1) using HepaRG (AID 2283671; active = hit-call score of the fitted dose curve at least 0.9, where 1 is the maximum; inactive = score below 0.9). Conditions: mRNA level, 48 h; actives raise or lower the signal. The method, boiled down: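 HepaRG, 48 h exposure, 8-pt half-log series from 100 uM in 0.5% DMSO, duplicates. Readout: TaqMan qRT-PCR of CYP24A1 mRNA, housekeeping-normalized (ACTB/GAPDH/POLR2A). Bidirectional curve fit vs DMSO baseline.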

Read-out in assay [12]: ABC Transporter (ABCB11), ABCB11 (gene 8647)
Briefly: CLD_ABCB11_24hr: CellzDirect (CLD) Gene Expression Assay for ABC Transporter (ABCB11) at 24 hours (AID 2283674; active = hit-call score of the fitted dose curve at least 0.9, where 1 is the maximum; inactive = score below 0.9). The method in brief: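 Primary human hepatocytes were dosed daily for two days, with 0.2% DMSO vehicle. ABCB11 mRNA induction was measured at 24 hours by quantitative nuclease protection assay with chemiluminescence. Gain of signal was fitted relative to DMSO.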

Read-out in assay [13]: xenobiotic metabolism (CYP1A2), CYP1A2 (gene 1544)
Briefly: CLD_CYP1A2_24hr: CellzDirect (CLD) Gene Expression Assay for xenobiotic metabolism (CYP1A2) at 24 hours (AID 2283683). The method in brief:
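Primary human hepatocytes from two donor preparations dosed daily with multiple concentrations of chemical, 0.2% DMSO vehicle. CYP1A2 mRNA at 24 h quantified by qNPA chemiluminescence; gain of signal analyzed relative to DMSO. Cytotoxicity flagged by phase-contrast morphology.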

Read-out in assay [14]: Cytochrome P450 2C19 (Homo sapiens) (UniProt P33261)
Briefly: CLD_CYP2C19_24hr: CellzDirect (CLD) Gene Expression Assay for xenobiotic metabolism (CYP2C19) at 24 hours (AID 2283687).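 Also: activity means mRNA induction above DMSO vehicle baseline.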 The method, boiled down:
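Primary human hepatocytes (two donor preparations) dosed daily with fresh test chemical in 0.2% DMSO vehicle; CYP2C19 mRNA induction measured at 24 h by quantitative nuclease protection assay with chemiluminescence, fitted for gain of signal versus DMSO.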

Read-out in assay [15]: glucuronosyltransferase (UGT1A1), UGT1A1 (gene 54658)
Description: CLD_UGT1A1_6hr: CellzDirect (CLD) Gene Expression Assay for glucuronosyltransferase (UGT1A1) at 6 hours (AID 2283672). The method, boiled down: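 Primary human hepatocytes from two donor preparations, dosed with fresh solutions in 0.2% DMSO, harvested at 6 h. UGT1A1 mRNA measured by qNPA chemiluminescence; induction fitted upward versus DMSO.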

Read-out in assay [16]: Cytochrome P450 3A4 (Homo sapiens) (UniProt P08684)
Briefly: CLD_CYP3A4_24hr: CellzDirect (CLD) Gene Expression Assay for xenobiotic metabolism (CYP3A4) at 24 hours (AID 2283689). The method, boiled down: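 Primary human hepatocytes from two donors dosed daily with fresh compound for two days, 0.2% DMSO vehicle. CYP3A4 mRNA at 24 hr by qNPA chemiluminescence; gain-of-signal fit versus DMSO, cytotoxicity flagged by morphology.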

Read-out in assay [17]: ABC Transporter (ABCB1), ABCB1 (gene 5243)
Description: CLD_ABCB1_24hr: CellzDirect (CLD) Gene Expression Assay for ABC Transporter (ABCB1) at 24 hours (AID 2283684). The method, boiled down: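 Primary human hepatocytes, two donor preparations, dosed daily with fresh solutions; vehicle 0.2% DMSO; harvested at 24 h. ABCB1 mRNA measured by quantitative nuclease protection assay (chemiluminescence); morphology-based cytotoxicity annotated.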

Chain of Glyceraldehyde-3-phosphate dehydrogenase (Homo sapiens) (P04406 whole entry, looked up): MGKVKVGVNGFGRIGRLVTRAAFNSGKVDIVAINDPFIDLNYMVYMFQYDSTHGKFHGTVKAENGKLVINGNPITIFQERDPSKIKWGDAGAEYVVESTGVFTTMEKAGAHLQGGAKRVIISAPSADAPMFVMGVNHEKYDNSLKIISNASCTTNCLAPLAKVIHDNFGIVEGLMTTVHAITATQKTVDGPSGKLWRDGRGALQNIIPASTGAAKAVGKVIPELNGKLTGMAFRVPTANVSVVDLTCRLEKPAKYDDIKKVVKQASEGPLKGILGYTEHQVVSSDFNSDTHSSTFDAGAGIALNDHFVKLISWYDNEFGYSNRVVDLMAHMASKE
Chain of Broad substrate specificity ATP-binding cassette transporter ABCG2 (Homo sapiens) (Q9UNQ0 whole entry, looked up): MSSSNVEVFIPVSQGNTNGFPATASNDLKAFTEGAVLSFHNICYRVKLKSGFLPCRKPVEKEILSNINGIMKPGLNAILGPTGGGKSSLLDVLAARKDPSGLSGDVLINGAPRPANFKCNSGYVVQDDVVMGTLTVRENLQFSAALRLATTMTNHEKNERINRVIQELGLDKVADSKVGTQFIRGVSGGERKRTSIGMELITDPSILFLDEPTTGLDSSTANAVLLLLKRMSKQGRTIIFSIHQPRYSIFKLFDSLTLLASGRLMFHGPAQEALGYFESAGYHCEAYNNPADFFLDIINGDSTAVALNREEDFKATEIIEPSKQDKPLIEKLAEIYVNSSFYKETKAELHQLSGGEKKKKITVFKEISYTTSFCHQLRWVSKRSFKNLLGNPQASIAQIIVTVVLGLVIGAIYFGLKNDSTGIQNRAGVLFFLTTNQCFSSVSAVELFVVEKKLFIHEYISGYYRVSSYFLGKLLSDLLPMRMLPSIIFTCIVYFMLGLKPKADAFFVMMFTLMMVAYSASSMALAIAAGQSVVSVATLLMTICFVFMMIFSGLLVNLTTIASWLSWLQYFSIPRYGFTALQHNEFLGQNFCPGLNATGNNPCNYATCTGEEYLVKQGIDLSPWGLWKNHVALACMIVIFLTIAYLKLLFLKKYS
Chain of Cytochrome P450 2C19 (Homo sapiens) (P33261 whole entry, looked up): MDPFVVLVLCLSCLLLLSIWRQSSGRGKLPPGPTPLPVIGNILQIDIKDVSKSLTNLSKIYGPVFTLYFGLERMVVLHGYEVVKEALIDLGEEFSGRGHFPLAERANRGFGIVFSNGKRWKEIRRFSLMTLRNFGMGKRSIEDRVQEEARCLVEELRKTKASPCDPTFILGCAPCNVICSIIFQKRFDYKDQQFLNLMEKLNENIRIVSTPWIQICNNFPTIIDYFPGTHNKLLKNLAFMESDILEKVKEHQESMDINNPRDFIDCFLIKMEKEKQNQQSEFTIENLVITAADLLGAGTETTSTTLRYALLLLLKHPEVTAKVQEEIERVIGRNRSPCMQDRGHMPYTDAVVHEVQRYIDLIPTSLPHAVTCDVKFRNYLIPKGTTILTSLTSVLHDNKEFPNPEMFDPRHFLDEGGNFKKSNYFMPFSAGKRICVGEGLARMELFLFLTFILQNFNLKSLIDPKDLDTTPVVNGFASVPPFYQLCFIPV
Chain of Cytochrome P450 3A4 (Homo sapiens) (P08684 whole entry, looked up): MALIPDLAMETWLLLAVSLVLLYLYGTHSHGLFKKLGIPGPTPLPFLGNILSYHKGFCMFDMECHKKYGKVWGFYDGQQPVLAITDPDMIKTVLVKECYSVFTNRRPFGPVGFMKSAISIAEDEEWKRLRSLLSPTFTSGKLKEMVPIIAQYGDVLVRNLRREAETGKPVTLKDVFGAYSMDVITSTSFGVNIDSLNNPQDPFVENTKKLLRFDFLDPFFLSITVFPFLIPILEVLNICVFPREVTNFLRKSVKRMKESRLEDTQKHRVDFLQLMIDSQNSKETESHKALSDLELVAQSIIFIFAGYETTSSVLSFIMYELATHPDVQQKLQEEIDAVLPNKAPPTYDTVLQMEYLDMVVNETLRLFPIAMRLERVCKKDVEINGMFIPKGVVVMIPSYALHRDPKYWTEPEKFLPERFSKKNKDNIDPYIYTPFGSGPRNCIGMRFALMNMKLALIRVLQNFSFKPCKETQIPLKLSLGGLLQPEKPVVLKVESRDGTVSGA

Take `CCCOCC(=Nc1ccc(Cl)cc1C(F)(F)F)n1ccnc1`: the AC50 in [1] was 2.36 µM (active); in [4], 1.15 µM (active); in [5], 2.07 µM (active); in [7], 20 µM (active). Also, the compound was called inactive in assay [2], in assay [3], in [6] and in [8].
In the case of `COP(=O)(NC(C)=O)SC` (stereo not given), the result in assay [9], in assay [3], in assay [10], in [5] and in [6] was inactive.
Take `CCOC(=O)CC(SP(=O)(OC)OC)C(=O)OCC` (stereo not given): the outcome in assay [11], in assay [12], in assay [2], in assay [3], in assay [10] and in assay [5] was inactive. The call in assay [7] and in [14] was inactive. Also, the AC50 is 14.4 µM (active) in assay [4], 2.38 µM (active) in assay [13] and 20 µM (active) in assay [8].
On to `CCC(=O)Nc1ccc(Cl)c(Cl)c1`, for which the result in [15], in assay [2] and in assay [10] was inactive. In addition, the AC50 is 7.9 µM (active) in assay [4], 61.3 µM (active) in assay [5], 3.95 µM (active) in [13] and 3.95 µM (active) in [8].
For `CN(C)C(=O)Nc1cccc(C(F)(F)F)c1`, the outcome in [15], in assay [3], in assay [4], in [10], in [5] and in assay [7] was inactive. In addition, in [14], the outcome was inactive. For the same compound, the AC50 in assay [13] is 3.66 µM (active).
Turning to `O=[N+]([O-])c1cc(C(F)(F)F)c(Cl)c([N+](=O)[O-])c1Nc1ncc(C(F)(F)F)cc1Cl`, the result in [2], in assay [4], in [10] and in assay [6] was inactive. For the same compound, the AC50 in assay [5] was 0.994 µM (active).
Turning to `COc1ccc(C(=CC(=O)N2CCOCC2)c2ccc(Cl)cc2)cc1OC`, the call in assay [15], in assay [3], in assay [7] and in assay [14] was inactive. The AC50 was 4.1 µM (active) in [4], 23.6 µM (active) in [5] and 2.09 µM (active) in assay [16].
On to `CC1=NNC(=O)N(/N=C/c2cccnc2)C1`, for which the result in assay [12], in assay [2], in [3], in assay [4], in [10] and in [6] was inactive. Further, the outcome in assay [17], in assay [8] and in assay [14] was inactive. Besides, the AC50 in [5] was 46.4 µM (active); in [13], 5.59 µM (active).
With `CCOP(=O)(NC(C)C)Oc1ccc(SC)c(C)c1` (stereo not given), the AC50 was 20 µM (active) in assay [1], 3.13 µM (active) in assay [4], 50.3 µM (active) in assay [5] and 6.73 µM (active) in assay [13]. Further, the call in assay [14] was inactive.
Take `CCC(CC)Nc1c([N+](=O)[O-])cc(C)c(C)c1[N+](=O)[O-]`: the result in [15], in assay [2], in assay [6] and in [14] was inactive. In addition, the AC50 is 20 µM (active) in assay [1], 3.47 µM (active) in assay [4], 24.2 µM (active) in [5] and 33.4 µM (active) in assay [13].
